# Measurements: PubChem BioAssay (NCI)
# This is part of a sample that, as a whole, favours compounds with a hit. Of some 83,000 tested, about 20% had one in any assay.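 48-hour exposure, single concentration, 96-well plates; percent growth endpoint where 0 means no net growth. Active: below 10.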 Activity calls are given as the source filed them.
# System: PC-3 prostate
# Experiment: NCI-60 one-dose screen, 48 h (100 = growth as untreated, 0 = no growth, -100 = all killed)
# Settings: 10 µM unless noted
row,SMILES,growth
1,Cc1cc2c(c(C)c1Cl)C(=O)/C(=C/c1ccco1)O2,98.5% (inactive)
2,CN(C)CCNc1cc(-c2ccccc2)nc2ccccc12,-38.5% (active)
3,COc1ccc(CCN2CCC(CN(C)Cc3cnn(-c4ccccc4)c3)CC2)cc1,34% (inactive)
4,COc1ccc(/C=C/C(=O)c2c(C)nc3ccccc3c2/C=C/c2ccccc2)cc1O,58.4% (inactive)
5,Nc1n[nH]c2ccc([C@@H]3Nc4ccc5[nH]ncc5c4[C@H]4[C@H]5CCC(C5)[C@H]43)cc12,25.6% (inactive)
6,O=c1c2cc(F)ccc2sc2c(NCCN3CCCC3)nc3ccccc3c12,61% (inactive)
7,COc1ccc2sc(N(Cc3cccnc3)C(=O)c3ccc(C#N)cc3)nc2c1,78.2% (inactive)
8,COC(=O)/C(CCC=C(C)C)=C1\[C@@H](OC(C)=O)C[C@@]2(C)[C@H]1C[C@@H](O)[C@H]1[C@@]3(C)CC[C@H](NC(=O)c4cnccn4)[C@@H](C)[C@@H]3CC[C@@]12C,86.2% (inactive)
9,CCOc1ccc(Nc2ccnc3cc(Cl)ccc23)cc1,4.74% (active)
10,O=C(Nc1ccsc1C(=O)NC1CCCCC1)c1ccc(F)cc1,67.9% (inactive)
11,CCn1c(-c2nonc2Nc2ccc(OC)cc2)nc2ccccc21,107% (inactive)
12,COc1ccc(/C=C2\N=C(c3ccccc3)N(c3ccc(-c4nc5ccc(C)cc5s4)cc3)C2=O)cc1,63.1% (inactive)
13,CSc1nc2c(c(=O)[nH]1)N=C1c3ccccc3C(=O)C1C(c1ccccc1)N2 (stereo not drawn),54.5% (inactive)
14,CC1(C)CC2(C)OC2C2(C1)N=NC(=Nc1ccccc1)O2 (stereo not drawn),62.5% (inactive)
15,COC(=O)/C(=C\c1c(-c2ccccc2)[nH]c2ccccc12)S(C)(=O)=O,25.6% (inactive)
16,O=C(NN1C(=O)CSC1c1ccc(Cl)cc1)c1[nH]c2ccc(F)cc2c1-c1ccccc1 (stereo not drawn),42.7% (inactive)
17,CC(=O)n1cc(-c2c[nH]c3ccccc23)c(-c2ccc(Cl)cc2)n1,81.5% (inactive)
18,O=C(N/N=C/c1ccccc1Cl)C(=O)Nc1cccc(C(F)(F)F)c1,106% (inactive)
19,COc1cccc2cc(N(C)c3nc(C)nc4ccsc34)ccc12,12.7% (inactive)
20,O=C(Cn1cc(COc2ncnc3c2cnn3-c2ccccc2)nn1)Nc1cccc2ccccc12,95.8% (inactive)

row,SMILES,growth
1,CCC1=C[C@]2(C3CC(=O)N(c4ccccc4)C3=O)CC(C(C)(C)C)C[C@@H]2[C@@H]2C(=O)N(c3ccccc3)C(=O)[C@H]12 (stereo partly drawn),56.7% (inactive)
2,CCCN1CCN(c2ccc3nc(-c4ccc5nc(-c6cc(OC)ccc6OC)[nH]c5c4)[nH]c3c2)CC1,103% (inactive)
3,COc1ccc2c(c1)C=C1CSCC3=Cc4cc(OC)ccc4OC13O2,19.3% (inactive)
4,COc1ccc(-c2nc(-c3ccccn3)c(-c3ccccn3)n2CC(C)C)cc1OC1CCCC1,12.6% (inactive)
5,CCN1C(=O)N(CC)C2C1NC(=S)N2/N=C/C=C/c1ccccc1OC (stereo not drawn),25.2% (inactive)
6,O=C(c1nc2ccccc2[nH]1)C1C(c2ccc([N+](=O)[O-])cc2)C2CC3CCCCC3N2[C@@]12C(=O)Nc1cc(Cl)ccc12 (stereo partly drawn),22.3% (inactive)
7,COc1cc(-c2c3c(c(Br)n2Cc2ccccc2)-c2nc(N)sc2CC3)cc(OC)c1OC,78.6% (inactive)
8,Cn1c(C(=O)c2cccc3ccccc23)nc2ccccc21,27.7% (inactive)
9,C1=CC2(C=C1)OC21CCC2(C=CC3(C2)OC3C2CCCCC2)CC1 (stereo not drawn),101% (inactive)
10,O=C1/C=C/[C@@H](O)[C@@H]2C[C@@H](O)C[C@H]2/C=C/CCCCO1,-17.5% (active)
11,CS(=O)(=O)Nc1ccc(C(=O)NC(C(=O)NO)c2ccc(-c3cccc(F)c3)cc2)cc1 (stereo not drawn),86.9% (inactive)
12,CCN1CCN(c2cc(C)c3cc(NC(=O)c4ccc(OC)c(OC)c4)ccc3n2)CC1,49.2% (inactive)
13,Cc1ccc(OCCCCCCNCCO)c(C)c1,16% (inactive)
14,CCOc1ccc2nc(C)cc(Nc3ccc(Br)cc3)c2c1,86.7% (inactive)
15,Cn1c2c(c(=O)[nH]c1=O)NC1=C(C(=O)c3ccccc31)C1(C=C(O)c3ccccc31)N2 (stereo not drawn),94.1% (inactive)
16,CC(C)(C)c1ccc(C2CC(=O)C3=C(C2)Nc2ccccc2N(C(=O)c2ccccc2Cl)C3c2ccc(F)cc2)cc1 (stereo not drawn),8.88% (active)
17,Oc1ccc(-c2nc(-c3ccc4oc5ccc(-c6[nH]c(-c7ccc(O)cc7)nc6-c6ccccc6)cc5c4c3)c(-c3ccccc3)[nH]2)cc1,52.1% (inactive)
18,CN(CCc1ccccc1)C(=S)N(C(=O)c1ccc([N+](=O)[O-])cc1)c1ccc(Cl)cc1,77.5% (inactive)
19,Nc1no[n+]([O-])c1-c1nnc2c(n1)-c1ccccc1C2=O,33.6% (inactive)

# System: SK-MEL-5 melanoma
# Experiment: as above
# Settings: 10 µM unless noted
row,SMILES,growth
1,Cc1cc2c(c(C)c1Cl)C(=O)/C(=C/c1ccco1)O2,69.9% (inactive)
2,CN(C)CCNc1cc(-c2ccccc2)nc2ccccc12,-74.3% (active)
3,COc1ccc(CCN2CCC(CN(C)Cc3cnn(-c4ccccc4)c3)CC2)cc1,18.9% (inactive)
4,COc1ccc(/C=C/C(=O)c2c(C)nc3ccccc3c2/C=C/c2ccccc2)cc1O,59.3% (inactive)
5,Nc1n[nH]c2ccc([C@@H]3Nc4ccc5[nH]ncc5c4[C@H]4[C@H]5CCC(C5)[C@H]43)cc12,16.9% (inactive)
6,O=c1c2cc(F)ccc2sc2c(NCCN3CCCC3)nc3ccccc3c12,79.7% (inactive)
7,COc1ccc2sc(N(Cc3cccnc3)C(=O)c3ccc(C#N)cc3)nc2c1,80.9% (inactive)
8,COC(=O)/C(CCC=C(C)C)=C1\[C@@H](OC(C)=O)C[C@@]2(C)[C@H]1C[C@@H](O)[C@H]1[C@@]3(C)CC[C@H](NC(=O)c4cnccn4)[C@@H](C)[C@@H]3CC[C@@]12C,96.5% (inactive)
9,CCOc1ccc(Nc2ccnc3cc(Cl)ccc23)cc1,-12.5% (active)
10,O=C(Nc1ccsc1C(=O)NC1CCCCC1)c1ccc(F)cc1,105% (inactive)
11,CCn1c(-c2nonc2Nc2ccc(OC)cc2)nc2ccccc21,104% (inactive)
12,COc1ccc(/C=C2\N=C(c3ccccc3)N(c3ccc(-c4nc5ccc(C)cc5s4)cc3)C2=O)cc1,85.3% (inactive)
13,CSc1nc2c(c(=O)[nH]1)N=C1c3ccccc3C(=O)C1C(c1ccccc1)N2 (stereo not drawn),16.1% (inactive)
14,CC1(C)CC2(C)OC2C2(C1)N=NC(=Nc1ccccc1)O2 (stereo not drawn),61.5% (inactive)
15,COC(=O)/C(=C\c1c(-c2ccccc2)[nH]c2ccccc12)S(C)(=O)=O,14.3% (inactive)
16,O=C(NN1C(=O)CSC1c1ccc(Cl)cc1)c1[nH]c2ccc(F)cc2c1-c1ccccc1 (stereo not drawn),75% (inactive)
17,CC(=O)n1cc(-c2c[nH]c3ccccc23)c(-c2ccc(Cl)cc2)n1,78.8% (inactive)
18,O=C(N/N=C/c1ccccc1Cl)C(=O)Nc1cccc(C(F)(F)F)c1,96.6% (inactive)
19,COc1cccc2cc(N(C)c3nc(C)nc4ccsc34)ccc12,-63% (active)
20,O=C(Cn1cc(COc2ncnc3c2cnn3-c2ccccc2)nn1)Nc1cccc2ccccc12,92.5% (inactive)

row,SMILES,growth
1,CCC1=C[C@]2(C3CC(=O)N(c4ccccc4)C3=O)CC(C(C)(C)C)C[C@@H]2[C@@H]2C(=O)N(c3ccccc3)C(=O)[C@H]12 (stereo partly drawn),92.1% (inactive)
2,CCCN1CCN(c2ccc3nc(-c4ccc5nc(-c6cc(OC)ccc6OC)[nH]c5c4)[nH]c3c2)CC1,99.5% (inactive)
3,COc1ccc2c(c1)C=C1CSCC3=Cc4cc(OC)ccc4OC13O2,14% (inactive)
4,COc1ccc(-c2nc(-c3ccccn3)c(-c3ccccn3)n2CC(C)C)cc1OC1CCCC1,15.5% (inactive)
5,CCN1C(=O)N(CC)C2C1NC(=S)N2/N=C/C=C/c1ccccc1OC (stereo not drawn),-40.7% (active)
6,O=C(c1nc2ccccc2[nH]1)C1C(c2ccc([N+](=O)[O-])cc2)C2CC3CCCCC3N2[C@@]12C(=O)Nc1cc(Cl)ccc12 (stereo partly drawn),-57.1% (active)
7,COc1cc(-c2c3c(c(Br)n2Cc2ccccc2)-c2nc(N)sc2CC3)cc(OC)c1OC,87.1% (inactive)
8,Cn1c(C(=O)c2cccc3ccccc23)nc2ccccc21,-38.1% (active)
9,C1=CC2(C=C1)OC21CCC2(C=CC3(C2)OC3C2CCCCC2)CC1 (stereo not drawn),106% (inactive)
10,O=C1/C=C/[C@@H](O)[C@@H]2C[C@@H](O)C[C@H]2/C=C/CCCCO1,-93.1% (active)
11,CS(=O)(=O)Nc1ccc(C(=O)NC(C(=O)NO)c2ccc(-c3cccc(F)c3)cc2)cc1 (stereo not drawn),48% (inactive)
12,CCN1CCN(c2cc(C)c3cc(NC(=O)c4ccc(OC)c(OC)c4)ccc3n2)CC1,19.4% (inactive)
13,Cc1ccc(OCCCCCCNCCO)c(C)c1,-58.3% (active)
14,CCOc1ccc2nc(C)cc(Nc3ccc(Br)cc3)c2c1,97.1% (inactive)
15,Cn1c2c(c(=O)[nH]c1=O)NC1=C(C(=O)c3ccccc31)C1(C=C(O)c3ccccc31)N2 (stereo not drawn),111% (inactive)
16,CC(C)(C)c1ccc(C2CC(=O)C3=C(C2)Nc2ccccc2N(C(=O)c2ccccc2Cl)C3c2ccc(F)cc2)cc1 (stereo not drawn),-97.5% (active)
17,Oc1ccc(-c2nc(-c3ccc4oc5ccc(-c6[nH]c(-c7ccc(O)cc7)nc6-c6ccccc6)cc5c4c3)c(-c3ccccc3)[nH]2)cc1,70.8% (inactive)
18,CN(CCc1ccccc1)C(=S)N(C(=O)c1ccc([N+](=O)[O-])cc1)c1ccc(Cl)cc1,98.3% (inactive)
19,Nc1no[n+]([O-])c1-c1nnc2c(n1)-c1ccccc1C2=O,19.7% (inactive)
